Test results: the supplement of paper PMC6555819

Key:
Assay in all cases: PBM binding z-score (relative to random genomic background probes); higher = stronger binding; sequences stand for … in GC…GCGATTGACAGCGTAGAATGAAGG
[1] = test system: RARb homodimer (NR concentration 270 nM)
In short: (§1)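 Ligand-free nuclear receptor dimers were bound for 1 h to custom Agilent 4×180K protein-binding microarrays. Detection used antibodies against each partner (one per run). Binding z-scores rest on regression-normalized fluorescence, with random background probes as the reference.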

[2] = test system: RARg:RXRa (NR concentration 270 nM, RXRa partner concentration 90 nM)
In short: as §1

[3] = test system: RARg homodimer (NR concentration 270 nM)
In short: as §1

[4] = test system: RXRa DBDmut IVT, anti-RXR (DBD mutation: RXRa K156A/R161A, NR concentration 90 nM)
In short: as §1

[5] = test system: RXRa homodimer (NR concentration 180 nM)
In short: as §1

[6] = test system: THRa:RXRa (NR concentration 90 nM, RXRa partner concentration 90 nM)
In short: as §1

[7] = test system: THRa homodimer (NR concentration 90 nM)
In short: as §1

[8] = test system: VDR:RXRa (NR concentration 270 nM, RXRa partner concentration 90 nM)
In short: as §1

[9] = test system: VDR homodimer (NR concentration 270 nM)
In short: as §1

| Sequence | PBM binding z-score [1] | PBM binding z-score [2] | PBM binding z-score [3] | PBM binding z-score [4] | PBM binding z-score [5] | PBM binding z-score [6] | PBM binding z-score [7] | PBM binding z-score [8] | PBM binding z-score [9] |
| --- | --- | --- | --- | --- | --- | --- | --- | --- | --- |
| AATACAGGGTCACTAGGCCAAAGTAGGTACGAAT | 3.62 | 5.16 | 4.42 | 2.71 | 5.98 | 3.48 | 1.09 | 4.27 | 2.19 |
| GCGACTTGGGCAAAGCAGGTTACCATAAGGTTGG | -0.0673 | -0.0478 | -0.407 | -0.506 | 0.218 | 1.39 | -0.348 | -0.467 | -0.774 |
| ATCGAAAGGTCGAGGTAAGTATAGAGAAAGGGAA | 2.39 | 4.25 | 4.27 | 0.467 | 4.6 | 2.58 | 0.233 | 2.36 | 0.546 |
| AGAACGAGGGCACGCTCAGTTGATAGCAGAGTAG | 1.02 | 1.9 | 2.25 | 1.94 | 1.28 | 1.82 | -0.0296 | 1.4 | 0.752 |
| TCTTGTAGATCAACAGGAGGTTAAGAAAGATCGA | 0.548 | 0.934 | 0.306 | 0.35 | 0.762 | 0.782 | -0.703 | 0.453 | -0.387 |
| ATCCCTAGGTAACCAAGTTCAGTGAATGCCGAAC | 1.97 | 0.484 | 0.374 | 0.841 | 0.841 | 1.79 | 1.02 | 4.31 | 2.77 |
| TGTCGAAGTTCAAAGGTAACGTAAGTATCCACAC | 2.43 | 4.25 | 3.04 | 3.6 | 5.18 | 2.81 | -0.0887 | 3.71 | 2.72 |
| TCATATAGGTAATACAGGTGAAAGTGGGCATCTA | 0.844 | 0.777 | 0.705 | 2.06 | 1.3 | 0.901 | 0.52 | 1.47 | 0.577 |
| CGTCCAAGGTCTAAGGTCAGTGAAGAGATGACGG | 3.66 | 3.47 | 4.02 | 1.14 | 3.1 | 3.65 | 3.24 | 1.73 | 1.1 |
| TAGCCTAGGTCATTCAGGGGCGAGTATAGAAAGC | 2.77 | 4.27 | 3.93 | 2.29 | 2.79 | 4.54 | 0.866 | 4.57 | 1.68 |
| TAGCCTAGGTCATGGGCCACTATACCACGCGAAC | 3.27 | 4.38 | 4.64 | 0.641 | 3.72 | 3.14 | 1.57 | 2.22 | 0.754 |
| CAAACTAGGTCACAGAGGTCAGAGTCCGTGCGTA | 5.34 | 6.58 | 7.37 | 3.02 | 6.43 | 4.37 | 2.49 | 7.34 | 4.93 |
| ATCGTAAGGTCGAGGTGAGTATAGAGAAAGGGAA | 2.13 | 3 | 3.23 | 1.49 | 2.55 | 3.43 | 2.18 | 1.99 | 0.892 |
| CGATCTAGGTCAGAACAGGACAGTGAAGGATGAT | 1.97 | 2.2 | 2.89 | 0.851 | 0.982 | 3.36 | 0.505 | 0.316 | -0.107 |
| TATAGAGGGTCAAAGGCCAGAGTACGAATGTCGA | 3.3 | 4.91 | 4.91 | 2.16 | 6.11 | 2.39 | -0.0967 | 3.83 | 1.73 |
| AGAACGAGGGCACGCTGAGTTGATAGTAGAGTAG | 1.25 | 1.99 | 2.41 | 2.07 | 1.34 | 1.9 | 0.0891 | 2.38 | 1.95 |
| ACTTACGGTTCAACGAGGTTATAGCACGCGTATA | 1.54 | 2.25 | 1.14 | 3.49 | 3.22 | 3.06 | 0.878 | 7.06 | 5.32 |
| TATCCTAGGTCATGCGGGCCAGTATAGTGTCGGC | 3.12 | 4.06 | 4.98 | 1.6 | 3.59 | 3.43 | 1.91 | 3.5 | 1.29 |
| CTCGAAAGGTCGGTTGAGGTGAGTATACGGATAA | 2.15 | 2.63 | 2.54 | 0.556 | 1.95 | 5.09 | 1.33 | 2.14 | 0.68 |
| AGAACGAGGGGACGCTGAGTTGATAGCAGAGTAG | 0.0721 | 0.0507 | 0.265 | 0.401 | -0.0794 | 0.202 | -0.233 | 0.464 | 1.16 |
| ATATATAGGTTAGCTGGGGTCATTCAGACTAGGC | 3.92 | 4.47 | 3.4 | 2.09 | 5.55 | 5.15 | 3.63 | 6.61 | 5.64 |
| CCGAGTAGGTTATGGGGTATTCAGGCAACGGTGA | 0.841 | 0.46 | 0.562 | 0.0146 | 0.873 | 0.963 | 1.05 | 0.559 | 0.274 |
| GCTAGTTGGTCATTAAAAGGTCACACACCGGTCG | 5.47 | 6.05 | 4.99 | 0.694 | 5.65 | 3.8 | 2.01 | 4.42 | 1.75 |
| ACTAGTCGGTCAGCTGAGGTCACACACAATTCGG | 4.94 | 4.99 | 5.76 | 1.43 | 4.35 | 5.27 | 5.28 | 5.12 | 3.97 |
| AGAATGAGGTTACCAAAGATCAAGGAAACGCTTG | 0.992 | 2.37 | 1.88 | 1.13 | 2.85 | 3.03 | 0.74 | 1.81 | 0.375 |
| CCTTACGGGTCACTGACCGGTTATAGCATTTGGA | 3.25 | 5.43 | 4.56 | 1.45 | 4.82 | 2.56 | 0.389 | 3.34 | 0.995 |

| Sequence | PBM binding z-score [1] | PBM binding z-score [2] | PBM binding z-score [3] | PBM binding z-score [4] | PBM binding z-score [5] | PBM binding z-score [6] | PBM binding z-score [7] | PBM binding z-score [8] | PBM binding z-score [9] |
| --- | --- | --- | --- | --- | --- | --- | --- | --- | --- |
| TAAATGAGGTTAAAGATCAGGGAACGTGGCGTCG | 1.22 | 2.58 | 1.64 | 1.2 | 4.01 | 3.09 | 0.733 | 2.22 | 1.12 |
| GGAACGGGGGCAAAGTTGATAGCATCTGTCGACG | 2.04 | 3.72 | 2.45 | 3.44 | 3.61 | 2.65 | 0.962 | 3.25 | 3.49 |
| CGAACTAGGTCAATGACAGGACAGTGAATAGTAA | 2.71 | 4.32 | 4.46 | 1.49 | 2.17 | 2.62 | 0.35 | 1.38 | 0.409 |
| GTACCAAGGTGAATATGTCGTTGATGAGTAGGCG | 0.432 | 0.746 | 0.888 | -0.0689 | 0.5 | 1.34 | 0.837 | -0.0532 | 0.112 |
| CCTTACGGGTTACGAGGTTATAGCACGACGAGCG | 1.24 | 2.31 | 1.43 | -0.0539 | 2.99 | 2.23 | 0.638 | 2.36 | 0.469 |
| CAAACTAGGTCAAGATCAAAGTCGGTTTGTGCCA | 2.77 | 3.45 | 4.74 | 1.66 | 2.69 | 2.75 | 0.747 | 1.52 | 0.787 |
| ATCGAAAGGTCGAAGGTGAGTAAACCCACCCGAA | 2.45 | 4.43 | 3.92 | 1.23 | 4.9 | 2.15 | 0.0401 | 2.84 | 1.17 |
| CCGAGTAGGTTATGCGGCATTCAGGCAACGGTGA | 0.275 | 0.0373 | -0.0255 | -0.0566 | 0.274 | -0.034 | 0.263 | -0.251 | -0.167 |
| ACAGACAAGTGATGAAGGTAACTCAGGCTATCAT | 0.0016 | -0.0454 | 0.277 | -0.483 | 0.153 | 0.639 | -0.0791 | -0.0224 | -0.536 |
| CAAACTCGGTCAAGGTCAAAGTCGGTTTGTGCCA | 4.47 | 5.26 | 5.55 | 2.48 | 4.82 | 4 | 3.53 | 4.95 | 4.43 |
| ACAGACAGGTGGGTGAAGGTAACTCAGCTGGACG | 0.378 | 0.052 | 0.248 | -0.598 | 0.193 | 0.52 | -0.174 | -0.163 | -0.176 |
| CGAACGAGGGCATGAGTTGATAGCAAATGCCGAT | 0.843 | 1.54 | 2 | 2.58 | 1.17 | 1.48 | -0.132 | 1.43 | 2.02 |
| ATCGAAAGCTCGAGGTGAGTATAGAGAAAGGGAA | -0.503 | 0.0363 | 0.189 | -0.888 | -0.0727 | 0.963 | -0.199 | -0.459 | -0.71 |
| CCTCAAAGTTCAAGGTAACGTAACAGAAAGCAGC | 4.13 | 5.48 | 6.39 | 4.29 | 4.44 | 3.32 | 1.79 | 4.07 | 3.65 |
| GGAACGAGGGCAAAGTTAATAGCATCTGTCGACG | 1.24 | 1.77 | 1.99 | 2.78 | 1.55 | 1.27 | -0.176 | 1.17 | 1.31 |
| TCTTGTAGATCGAAGGTTAAGAAAGCCGAAGCCT | 0.0841 | 0.243 | -0.136 | 0.423 | 0.859 | 0.418 | -0.559 | 0.313 | -0.284 |
| TCTTGCAGATCAATAGAGGTTAAGAAAGTGCGCT | 1.01 | 0.797 | 0.305 | 0.292 | 1.37 | 2.42 | -0.532 | 1.79 | -0.0844 |
| ACTATTAGTTGACTTATGGCAACCGATACGACGC | 0.102 | 0.814 | 0.872 | 0.726 | 0.823 | 0.347 | -0.0591 | 0.458 | 0.143 |
| CATAAAGGGTCAGCTAGGCCAGAGTAGGGACGGC | 4.09 | 5.41 | 6.23 | 1.52 | 4.42 | 2.65 | 0.204 | 4.05 | 0.783 |
| CCTTACGGGTCACTGACAGGTTATAACATTTGGA | 3.33 | 5.87 | 4.56 | 1.78 | 5.31 | 3.12 | 0.436 | 3.84 | 1.21 |
| CCTACTGGGCGAAAAAGGTCATTGATGCCGATAA | 4 | 3.97 | 3.43 | 0.151 | 4.51 | 3.05 | -0.0329 | 4.21 | 1.75 |
| CCGAGTATGTTATGGGGCATTCAGGCAACGGTGA | 0.485 | 0.112 | 0.276 | 0.833 | 0.294 | 0.302 | 0.125 | -0.0094 | 0.00991 |
| TCTTGTAGATCAGCAGGTTAACAAAGCTGGCCAA | 0.38 | 0.348 | -0.352 | 0.44 | 0.609 | 0.517 | -0.468 | 0.696 | -0.328 |
| CCTACTGGGCCACGAAGGGTCATTGATTCAGTGA | 3.41 | 2.96 | 2.73 | -0.323 | 2.86 | 3 | -0.121 | 3.09 | 1.53 |
| CAGCCTAGGTTAGGGCCAGTATAGGAGGAACGTT | 0.216 | 0.0888 | 0.349 | -0.851 | 0.0782 | -0.0554 | -0.75 | -0.611 | -0.636 |
| AGAATGAGGTTAAGATCACGGAAACAGAATACAT | 0.84 | 2.33 | 1.81 | 0.924 | 2.92 | 2.47 | 0.742 | 1.41 | 0.686 |
